Most compounds without a hit are left out; they make up all but 1.4% or so of the library.
Nox1 inh: blocks human NADPH oxidase 1 activity. AID 1792. Q9Y5S8. HT29 cells, luminol chemiluminescence ROS. 16,000 tested, 0.81% active. inhibition, % at 6.7 µM
Target sequence (Q9Y5S8 whole entry, looked up): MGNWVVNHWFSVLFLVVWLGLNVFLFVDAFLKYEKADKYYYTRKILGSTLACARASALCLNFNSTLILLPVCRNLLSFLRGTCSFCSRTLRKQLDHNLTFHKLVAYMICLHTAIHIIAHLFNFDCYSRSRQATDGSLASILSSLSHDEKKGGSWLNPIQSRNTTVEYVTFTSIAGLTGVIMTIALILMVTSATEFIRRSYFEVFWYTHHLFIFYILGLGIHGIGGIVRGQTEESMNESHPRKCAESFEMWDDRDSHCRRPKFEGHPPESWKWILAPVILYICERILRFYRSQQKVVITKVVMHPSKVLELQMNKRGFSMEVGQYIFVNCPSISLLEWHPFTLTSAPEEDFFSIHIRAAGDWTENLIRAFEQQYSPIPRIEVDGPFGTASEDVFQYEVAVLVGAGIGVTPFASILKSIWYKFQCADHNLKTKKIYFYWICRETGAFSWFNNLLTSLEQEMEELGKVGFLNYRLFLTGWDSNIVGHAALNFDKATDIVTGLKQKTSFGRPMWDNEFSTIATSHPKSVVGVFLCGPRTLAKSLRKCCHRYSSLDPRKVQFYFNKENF
luminol inh ctr: luminol signal inhibition, Nox1 inhibitor counter-screen | inhibition, % at 6.7 µM | 16,000 tested, 0.4% active | HRP/luminol/H2O2 chemiluminescence counterscreen; further: reference of the scale not given here
Hits are given with their value; 0 = inactive. No stated cut-off is given here; in the data, active means inhibition above about 75%; inactive means the rest.

SMILES	Nox1 inh	luminol inh ctr
O=C(C1CCCCC1)N1CC(=O)N(CCc2ccccc2)C(=O)C1	0	0
CC(Oc1ccccc1-c1ccccc1)c1n[nH]c(=S)n1C (stereo not given)	0	94
CC1(C)CC(Nc2ccc(Nc3ccccc3)cc2)CC(C)(C)N1	103	0
NCC(c1ccc[nH]1)C(F)(F)F (stereo not given)	0	0
COC(=O)c1cnc(NNC(=O)C(Cl)Cl)nc1C(F)(F)F	0	0
O=C(Oc1cccc2[nH]ccc12)c1ccc(C(F)(F)F)cc1	80	0
Cn1nc(-c2ccc(/C=N/NC(=O)c3ccc(Cl)cc3Cl)s2)cc1C(F)(F)F	0	0
N#CC1=C(N)Oc2c(ccc3ccccc23)C1c1ccc(C(F)(F)F)cc1 (stereo not given)	0	0
COc1cc2ncnc(NNC(=O)c3cccs3)c2cc1OC	86	0
Cc1c(COC(=O)Nc2ccc(Cl)cc2Cl)sc2ccccc12	0	0
CN(C)/C=C/C(=O)c1csc2ccccc12	0	0
Cc1cc(=O)n2ncnc2n1CC(=O)NNC(=S)Nc1ccc(Cl)cc1Cl	0	75
Cc1cc(=O)n2c([nH]c3ccccc32)c1C#N	0	85
CSc1nc(C)nc(N)c1C#N	0	0
O=C(NNc1c(Cl)cncc1Cl)c1ccc(F)cc1F	0	0
Clc1ccccc1CSc1nnc(-c2cccs2)o1	0	0
O=C(CSc1ccccc1[N+](=O)[O-])NNC(=O)c1sc2ccccc2c1Cl	0	0
Cc1ncc(CSc2nccc(=O)[nH]2)c(CO)c1O	0	0
COc1ccc(CCNc2ccccc2[N+](=O)[O-])cc1OC	0	0
CN(C)c1ccc(/C=N/NC2=NCCN2)cc1	0	0
COC(=O)c1cnc(NNS(=O)(=O)c2ccc(Cl)cc2)nc1C(F)(F)F	98	0
COc1ccc(OC)c(NC(=O)Nc2ccc(Cl)cc2Cl)c1	0	0
N#CCC1(C#N)CCc2ccccc21 (stereo not given)	0	0
COc1ccc(Cl)cc1NC(=O)Nc1ccc(N(C)C)cc1	99	0
Nc1nc(NC2CCCCNC2=O)n[nH]1 (stereo not given)	92	0
SMILES	Nox1 inh	luminol inh ctr
COc1ccc(C#N)c(C(=O)O)c1	0	0
Cc1ccc(NC(=O)Nc2ccc(OCc3ccccc3)cc2)cc1NS(C)(=O)=O	0	0
COc1ccc(NS(=O)(=O)c2cn(C)cn2)cc1	0	0
O=C(CN1CCOCC1)Nc1cccc2cccnc12	0	0
CC(C)(C)NC(=O)Oc1ccccc1	0	0
Cc1c(C(=O)CSc2n[nH]c(=O)n2Cc2ccco2)sc2ccc(Cl)cc12	0	0
Cc1ccc2nc(SCC(=O)NCCSCc3ccco3)[nH]c2c1	0	0
COc1cc(CCC(=O)NNC(=S)Nc2ccc(F)cc2)cc(OC)c1OC	0	92
CCOC(=O)COc1cccc([N+](=O)[O-])c1	0	0
O=C(/C=C(\C(=O)c1ccccc1)c1ccccc1)c1ccc(F)cc1	0	0
O=C(NNc1cc(Cl)cc(Cl)c1)c1ccc(F)cc1F	0	76
NS(=O)(=O)c1ccc(NNC(=O)c2c(F)cccc2Cl)cc1	81	0
COC(=O)C1=C(Nc2ccccc2NS(=O)(=O)c2ccc(OC)cc2)CSC1	0	0
CCCc1cnc(N2CCN(c3ncc(CCC)cn3)CC2)nc1	0	0
O=S(=O)(Nc1ccc(N2CCCCC2)cc1)c1cc(S(=O)(=O)c2ccccc2)cs1	104	0
Cc1cc(N/N=C/c2ccco2)c([N+](=O)[O-])cc1[N+](=O)[O-]	0	0
Nc1nc(NCc2c(Cl)cccc2Oc2ccccc2)n[nH]1	84	0
CCOC(=O)CCc1ccc(Oc2c([N+](=O)[O-])cc(C(F)(F)F)cc2[N+](=O)[O-])cc1	0	0
CCOC(=O)NS(=O)(=O)c1ccccc1Cl	0	0
COc1ccc(N(C)CC(=O)O)c(C(=O)O)c1	97	0
CC(=O)NNC(=O)c1ccccn1	0	0
N#CSCc1ccccc1[N+](=O)[O-]	0	0
O=S(=O)(Cc1nc(COc2c(Cl)cccc2Cl)no1)c1ccc(Cl)cc1	0	0
O=C1CNC(=S)N1CCc1ccncc1	0	0
COc1cc(CCC(=O)NNC(=O)C(F)(F)F)cc(OC)c1OC	0	0
SMILES	Nox1 inh	luminol inh ctr
O=C(O/N=C/c1ccc(F)c(Cl)c1)C1CC1	0	0
O=[N+]([O-])c1ccc(Sc2ncn[nH]2)c([N+](=O)[O-])c1	0	0
Cc1cc(Sc2nnc(C(F)(F)F)n2C)c([N+](=O)[O-])cc1[N+](=O)[O-]	0	0
COC(=O)C1=C(Nc2ccc(O)cc2)CSC1	99	0
CN(C)/N=C/c1ccc([N+](=O)[O-])o1	0	0
O=C(OCc1ccccc1Br)c1cc([N+](=O)[O-])cc([N+](=O)[O-])c1	0	0
O=[N+]([O-])c1cnc(Sc2n[nH]c(-c3cccs3)n2)s1	0	0
COc1ccc(OC(=O)c2ccc3ncccc3c2)cc1	92	0
O=C(C1CCCO1)N1CCN(S(=O)(=O)c2cc(S(=O)(=O)c3ccccc3)cs2)CC1 (stereo not given)	0	0
Cc1ncc(CSc2nc3ccc(C(F)(F)F)cc3[nH]2)c(CO)c1O	0	88
Cc1nc(C(=O)NNC(=O)c2ccc(C(C)(C)C)cc2)cs1	0	0
N#Cc1c(N)nc2[nH]c(=S)[nH]c(=O)c2c1-c1ccc([N+](=O)[O-])cc1	0	84
NNC(=O)c1ccccc1NC(=O)c1ccccc1Cl	0	0
S=c1[nH]cc(-c2ccc(Br)cc2)[nH]1	98	0
CC(C)NC(=O)NC1CCCCNC1=O (stereo not given)	0	0
O=C(NCc1c(Cl)cccc1Oc1ccccc1)Nc1ccc(F)cc1	0	0
COc1cc(-c2n[nH]c(=S)n2C2CCCCC2)cc(OC)c1OC	0	87
Cn1c(CC#N)n[nH]c1=S	0	0
CC(=O)Oc1ccc(OC(C)=O)c2c1[C@@H]1C=C[C@H]2CC1	81	0
CCOC(=O)C(Nc1cccc(F)c1)(NS(=O)(=O)c1ccc(C)cc1)C(F)(F)F (stereo not given)	0	0
Cc1c(C#N)c(=O)[nH]c2ccccc12	0	0
CC(C)(C)c1cc(C(=O)N/N=C/c2cc(Br)cc(Br)c2O)n[nH]1	0	0
CNS(=O)(=O)C1CCS(=O)(=O)C1 (stereo not given)	0	0
COc1ccc(C(=O)C=C(C)C)c(O)c1O	76	0
CC1CN(c2ccc(NC(=S)NN)cc2)CC(C)O1 (stereo not given)	102	0
SMILES	Nox1 inh	luminol inh ctr
COc1ccc(OC)c(S(=O)(=O)c2ccc([N+](=O)[O-])cc2Cl)c1	89	0
CC1CN(c2ccc(NC(=S)NCc3ccco3)cc2)CC(C)O1 (stereo not given)	0	0
COc1ccc(/C(C)=N/Oc2ccc([N+](=O)[O-])cc2[N+](=O)[O-])cc1CN1CCOCC1	0	0
CN(C(=O)Nc1ccccc1)n1cnc2ccsc2c1=O	0	0
O=C1CNC(=S)N1CCc1ccc(O)c(O)c1	93	96
C/C(=N\NC1=NCCN1Cc1ccccc1)c1ccc(Cl)cc1	0	0
Fc1ccc2nsnc2c1	0	0
Cc1n[nH]c(C)c1Oc1ccc(Cl)cc1	0	0
CCn1c(-c2cc(-c3ccccc3)sc2N)n[nH]c1=S	98	0
CN(C)c1ccc(/C=N/Nc2c(Cl)cncc2Cl)cc1	102	0
CCOc1ccccc1Nc1n[nH]c(=S)s1	88	0
Cc1ccc(SC#N)c(N)n1	100	0
N#Cc1c(-c2ccncc2)[nH]c(=S)[nH]c1=O	0	0
S=c1[nH]nc(NCCc2ccc(Cl)cc2)s1	0	0
